# Experimental data published in PubChem BioAssay (NCI).
# Values joined by “and” are separate entries in the source; they are usually repeats but may differ in a detail not shown here. Equal values may be shown once. This is part of a sample that, as a whole, favours compounds with a hit. Of some 83,000 tested, about 20% had one in any assay.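 48-hour exposure, single concentration, 96-well plates; percent growth endpoint where 0 means no net growth. Active: below 10.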 More than one record can exist for a structure, and the calls need not agree. Active and inactive are the calls of the source.
# How the values were obtained:
# Assay in all cases: NCI-60 one-dose screen, 48 h (100 = growth as untreated, 0 = no growth, -100 = all killed)
# SK-MEL-2 melanoma = conditions: 10 µM
# EKVX NSCLC = conditions: 10 µM
# SN12C renal = conditions: 10 µM
# UO-31 renal = conditions: 10 µM
# TK-10 renal = tested on: TK-10 renal
# ACHN renal = conditions: 10 µM
# CAKI-1 renal = conditions: 10 µM
# A498 renal = conditions: 10 µM
# CCRF-CEM leukemia = conditions: 10 µM
# MOLT-4 leukemia = conditions: 10 µM
# SR leukemia = conditions: 10 µM
# RPMI-8226 leukemia = conditions: 10 µM
# OVCAR-5 ovarian = conditions: 10 µM
# SK-OV-3 ovarian = conditions: 10 µM
# IGROV1 ovarian = conditions: 10 µM
# OVCAR-3 ovarian = conditions: 10 µM
# HS 578T breast = conditions: 10 µM
# NCI/ADR-RES ovarian = conditions: 10 µM
# OVCAR-8 ovarian = conditions: 10 µM
# OVCAR-4 ovarian = conditions: 10 µM
smiles,measurement,setting,value
Cc1cc(N(CCOS(C)(=O)=O)CCOS(C)(=O)=O)ccc1C=Nc1ccc(-c2nc(Cc3ccccc3)sc2C)cc1,growth,SK-MEL-2 melanoma,86.3% (inactive)
same,growth,EKVX NSCLC,11.1% (inactive)
same,growth,SN12C renal,52.3% (inactive)
same,growth,UO-31 renal,22.2% (inactive)
same,growth,TK-10 renal; 10 µM,14.2% (inactive)
same,growth,ACHN renal,-23.2% (active)
same,growth,CAKI-1 renal,-32% (active)
same,growth,A498 renal,-48.7% (active)
same,growth,CCRF-CEM leukemia,23.4% (inactive)
same,growth,MOLT-4 leukemia,14.2% (inactive)
same,growth,SR leukemia,23.4% (inactive)
same,growth,RPMI-8226 leukemia,62.3% (inactive)
same,growth,OVCAR-5 ovarian,67% (inactive)
same,growth,SK-OV-3 ovarian,3.43% (active)
same,growth,IGROV1 ovarian,11.4% (inactive)
same,growth,OVCAR-3 ovarian,41.9% (inactive)
same,growth,HS 578T breast,79.8% (inactive)
same,growth,NCI/ADR-RES ovarian,40.7% (inactive)
COc1cc([C@@H]2c3cc4c(cc3[C@@H](Nc3ccc(NC(=O)c5cc([N+](=O)[O-])cn5C)cc3)[C@H]3COC(=O)[C@H]23)OCO4)cc(OC)c1O,growth,TK-10 renal; 100 µM,-28.8% (active)
COc1ccc(C(=O)C(CN(C)C)CN(C)C)cc1,growth,SK-MEL-2 melanoma,149% (inactive)
same,growth,EKVX NSCLC,-17% (active)
same,growth,SN12C renal,98.9% (inactive)
same,growth,UO-31 renal,17% (inactive)
same,growth,TK-10 renal; 10 µM,15.7% (inactive)
same,growth,ACHN renal,-85.5% (active)
same,growth,CAKI-1 renal,-84.8% (active)
same,growth,A498 renal,99% (inactive)
same,growth,CCRF-CEM leukemia,36.3% (inactive)
same,growth,MOLT-4 leukemia,-32% (active)
same,growth,SR leukemia,-46.3% (active)
same,growth,RPMI-8226 leukemia,64.3% (inactive)
same,growth,OVCAR-8 ovarian,41.1% (inactive)
same,growth,OVCAR-5 ovarian,116% (inactive)
same,growth,OVCAR-4 ovarian,-93.8% (active)
same,growth,SK-OV-3 ovarian,108% (inactive)
same,growth,IGROV1 ovarian,140% (inactive)
same,growth,OVCAR-3 ovarian,-85% (active)
same,growth,HS 578T breast,83% (inactive)
same,growth,NCI/ADR-RES ovarian,101% (inactive)
CN(C)CCOC1(Cc2ccc(Cl)cc2Cl)CCC(C(C)(C)C)CC1 (stereo unspecified),growth,SK-MEL-2 melanoma,94.8% (inactive) and 54.6% (inactive)
same,growth,EKVX NSCLC,48.2% (inactive) and 54.6% (inactive)
same,growth,SN12C renal,18.8% (inactive) and -12.6% (active)
same,growth,UO-31 renal,29.3% (inactive) and 30.2% (inactive)
same,growth,TK-10 renal; 10 µM,60.4% (inactive) and 61.9% (inactive)
same,growth,ACHN renal,48.7% (inactive) and -4.79% (active)
same,growth,CAKI-1 renal,36.2% (inactive) and 22.1% (inactive)
same,growth,A498 renal,63.9% (inactive) and 63.3% (inactive)
same,growth,CCRF-CEM leukemia,4.16% (active) and -9.84% (active)
same,growth,MOLT-4 leukemia,-14.2% (active) and -16.7% (active)
same,growth,SR leukemia,-34.8% (active) and -29.5% (active)
same,growth,RPMI-8226 leukemia,11.6% (inactive) and -10% (active)
same,growth,OVCAR-8 ovarian,36.5% (inactive) and -27.3% (active)
same,growth,OVCAR-5 ovarian,43.8% (inactive) and 5.22% (active)
same,growth,OVCAR-4 ovarian,36.1% (inactive) and 15.1% (inactive)
same,growth,SK-OV-3 ovarian,69.6% (inactive) and 57.8% (inactive)
same,growth,IGROV1 ovarian,41.7% (inactive) and 25.3% (inactive)
same,growth,OVCAR-3 ovarian,39.5% (inactive) and 11.1% (inactive)
same,growth,HS 578T breast,52.4% (inactive) and 49.6% (inactive)
same,growth,NCI/ADR-RES ovarian,27% (inactive) and 44.4% (inactive)
Cc1ccc(Sc2ccccc2N)cc1,growth,SK-MEL-2 melanoma,15.9% (inactive)
same,growth,EKVX NSCLC,121% (inactive)
same,growth,SN12C renal,89% (inactive)
same,growth,UO-31 renal,81.5% (inactive)
same,growth,TK-10 renal; 10 µM,98% (inactive)
same,growth,ACHN renal,-20% (active)
same,growth,CAKI-1 renal,62.5% (inactive)
same,growth,A498 renal,118% (inactive)
same,growth,CCRF-CEM leukemia,88.2% (inactive)
same,growth,MOLT-4 leukemia,81.2% (inactive)
same,growth,SR leukemia,71.6% (inactive)
same,growth,RPMI-8226 leukemia,89.8% (inactive)
same,growth,OVCAR-8 ovarian,79.1% (inactive)
same,growth,OVCAR-5 ovarian,82.7% (inactive)
same,growth,OVCAR-4 ovarian,93.6% (inactive)
same,growth,SK-OV-3 ovarian,94.9% (inactive)
same,growth,IGROV1 ovarian,76.2% (inactive)
same,growth,OVCAR-3 ovarian,121% (inactive)
same,growth,HS 578T breast,110% (inactive)
same,growth,NCI/ADR-RES ovarian,84.3% (inactive)
O=[N+]([O-])c1cc[n+]([O-])cc1,growth,SK-MEL-2 melanoma,110% (inactive)
same,growth,EKVX NSCLC,110% (inactive)
same,growth,SN12C renal,92.8% (inactive)
same,growth,UO-31 renal,93.6% (inactive)
same,growth,TK-10 renal; 10 µM,110% (inactive)
same,growth,ACHN renal,114% (inactive)
same,growth,CAKI-1 renal,106% (inactive)
same,growth,A498 renal,93.8% (inactive)
same,growth,CCRF-CEM leukemia,121% (inactive)
same,growth,MOLT-4 leukemia,69.3% (inactive)
same,growth,SR leukemia,107% (inactive)
same,growth,RPMI-8226 leukemia,102% (inactive)
same,growth,OVCAR-8 ovarian,103% (inactive)
same,growth,OVCAR-5 ovarian,145% (inactive)
same,growth,OVCAR-4 ovarian,111% (inactive)
same,growth,SK-OV-3 ovarian,130% (inactive)
same,growth,IGROV1 ovarian,107% (inactive)
same,growth,OVCAR-3 ovarian,114% (inactive)
same,growth,HS 578T breast,104% (inactive)
same,growth,NCI/ADR-RES ovarian,103% (inactive)
C#CCN(Cc1ccc2nc(N)[nH]c(=O)c2c1)c1ccc(C(=O)NC(CCC(=O)O)C(=O)O)cc1 (stereo unspecified),growth,SK-MEL-2 melanoma,143% (inactive)
same,growth,EKVX NSCLC,55.6% (inactive)
same,growth,SN12C renal,48.9% (inactive)
same,growth,TK-10 renal; 10 µM,78.5% (inactive)
same,growth,ACHN renal,30.1% (inactive)
same,growth,CAKI-1 renal,33.2% (inactive)
same,growth,A498 renal,110% (inactive)
same,growth,CCRF-CEM leukemia,22.5% (inactive)
same,growth,MOLT-4 leukemia,39.1% (inactive)
same,growth,RPMI-8226 leukemia,51.3% (inactive)
same,growth,OVCAR-8 ovarian,39.3% (inactive)
same,growth,OVCAR-5 ovarian,107% (inactive)
same,growth,OVCAR-4 ovarian,103% (inactive)
same,growth,SK-OV-3 ovarian,49.7% (inactive)
same,growth,IGROV1 ovarian,109% (inactive)
same,growth,OVCAR-3 ovarian,67.2% (inactive)
same,growth,HS 578T breast,88.9% (inactive)
same,growth,NCI/ADR-RES ovarian,47.7% (inactive)
C=C1C(=O)OC2CC1C(OC(C)=O)C/C(C)=C/CC/C(C)=C\CCC2(C)O (stereo unspecified),growth,SK-MEL-2 melanoma,41.5% (inactive)
same,growth,EKVX NSCLC,59.3% (inactive)
same,growth,SN12C renal,40.6% (inactive)
same,growth,UO-31 renal,-39.8% (active)
same,growth,TK-10 renal; 10 µM,-11.8% (active)
same,growth,TK-10 renal; 100 µM,-98.1% (active)
same,growth,ACHN renal,-5.85% (active)
same,growth,CAKI-1 renal,16% (inactive)
same,growth,A498 renal,87.3% (inactive)
same,growth,CCRF-CEM leukemia,-17.1% (active)
same,growth,MOLT-4 leukemia,-14.4% (active)
same,growth,SR leukemia,-25.1% (active)
same,growth,RPMI-8226 leukemia,-22.3% (active)
same,growth,OVCAR-5 ovarian,65.7% (inactive)
same,growth,OVCAR-4 ovarian,-0.648% (active)
same,growth,SK-OV-3 ovarian,102% (inactive)
same,growth,OVCAR-3 ovarian,3.4% (active)
same,growth,HS 578T breast,72% (inactive)
same,growth,NCI/ADR-RES ovarian,17.9% (inactive)
CC1=CC(=C(c2ccc(N)cc2)c2ccc(N)cc2)C=CC1=N,growth,SK-MEL-2 melanoma,-27.7% (active) and 41.7% (inactive)
same,growth,EKVX NSCLC,15.5% (inactive) and 46.2% (inactive)
same,growth,SN12C renal,10.3% (inactive) and 6.77% (active)
same,growth,UO-31 renal,32% (inactive) and 85.8% (inactive)
same,growth,TK-10 renal; 10 µM,38.2% (inactive) and 15.3% (inactive)
same,growth,ACHN renal,28.9% (inactive) and 58.6% (inactive)
same,growth,CAKI-1 renal,65.5% (inactive)
same,growth,A498 renal,-7.24% (active) and 57.3% (inactive)
same,growth,CCRF-CEM leukemia,19.3% (inactive) and 35.8% (inactive)
same,growth,MOLT-4 leukemia,10.4% (inactive) and 51.9% (inactive)
same,growth,SR leukemia,14.7% (inactive) and 24.8% (inactive)
same,growth,RPMI-8226 leukemia,-15.6% (active) and 33.4% (inactive)
same,growth,OVCAR-8 ovarian,6.23% (active) and 16% (inactive)
same,growth,OVCAR-5 ovarian,46.8% (inactive) and 53.3% (inactive)
same,growth,OVCAR-4 ovarian,24.1% (inactive) and 33.7% (inactive)
same,growth,SK-OV-3 ovarian,38.2% (inactive)
same,growth,IGROV1 ovarian,70% (inactive)
same,growth,OVCAR-3 ovarian,-35.6% (active) and 28.4% (inactive)
same,growth,HS 578T breast,23.6% (inactive) and 89.5% (inactive)
same,growth,NCI/ADR-RES ovarian,86.6% (inactive) and 101% (inactive)
